Results on 4 molecules are retold here after PubChem BioAssay.

Calls of active or inactive are those of the source. Unless noted, no rule for the calls is given here.

Assay [1] relates to Wnt5a (protein binding on small-molecule microarray). The assay can be described thus: Wnt5a binders on small-molecule microarray, primary screen, biophysical, 635/667 nm fluorescence (AID 1142).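 Also: fluorescence read at 667 nm with signal to noise per printed feature.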 As to conditions: 635 nm fluorescence, higher = more signal.
Assay [2] in a line: cell viability in Huh7 cells, primary screen, cytotoxicity control for HCV replication inhibitor project, CellTiter-Glo luminescence, basal, 48 h (AID 1143).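 Also: Huh7 hepatoma cells carrying a hepatitis C replication reporter with no stimulus; test concentration not given here.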 As to conditions: Huh7 HCV replicon, higher = more signal, called active from +8 up or from −8 down. A general note: ATP-based viability assays read luminescence as a measure of living cells.
Assay [3] in a line: P. aeruginosa biofilm formation inhibitors, primary screen, PAO1 strain, BacTiter-Glo luminescence, LB-PBS (AID 1144). As to conditions: 12 h, higher = more signal.
A short description of assay [4]: CREB reporter modulators without forskolin, primary screen, cell-based, PC12, CRE-LacZ reporter, unstimulated (AID 1145). Particulars: no forskolin, luminescence, 4.5 h, higher = more signal, called active from +8 up or from −8 down.
The nature of assay [5]: CREB reporter modulators under forskolin, primary screen, cell-based, PC12, CRE-LacZ reporter, forskolin-stimulated (AID 1146).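 Also: PC12 cells with 6xCRE LacZ reporter stimulated by forskolin 10 µM; beta-galactosidase reporter signal reflecting CREB driven transcription.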 As to conditions: luminescence, 4.5 h, higher = more signal, called active from +8 up or from −8 down.
In assay [6] the target is Streptavidin (Streptomyces avidinii) (UniProt P22629). The assay can be described thus: streptavidin binders on small-molecule microarray, primary screen, artefact control for SMM compound annotation, biophysical, 635/667 nm fluorescence (AID 1147).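 Also: signal reflects streptavidin binding to arrayed compounds as a control protein.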 Particulars: streptavidin binding, higher = more signal.
A short description of assay [7]: small-molecule binders of probe aInhba, primary screen, biochemical, small-molecule microarray, 635/667 nm fluorescence (AID 1148).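 Also: score merges 667nm spot fluorescence with signal-to-noise for antibody binding to printed compounds.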 As to conditions: higher = more signal.
The target of assay [8] is Torsin-1A (Homo sapiens) (UniProt O14656). The assay can be described thus: torsin A binders from cell lysate, primary screen, small-molecule microarray, wild-type, 635/667 nm (AID 1149). Particulars: COS7 hTOR1A-WT lysate, 635 nm fluorescence, higher = more signal.
Assay [9] has the same target. The assay can be described thus: small-molecule binders of mutant TOR1A in lysate, primary screen, cell lysate, small-molecule microarray, COS7 lysate, 635/667 nm fluorescence (AID 1150).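 Also: score pools 667 nm emission and signal to noise measuring lysate protein binding.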 As to conditions: COS7 hTOR1A mutant lysate, 635 nm fluorescence, higher = more signal.
The test system of assay [10] is Sonic hedgehog protein (Shh). The experiment in a line: small-molecule binders of Shh protein, primary screen, biochemical, small-molecule microarray, 635/667 nm fluorescence (AID 1151).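 Also: Shh protein binding to compounds spotted on small-molecule microarray slides; score combines spot fluorescence intensity with signal-to-noise across triplicate slides.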 As to conditions: small-molecule microarray binding, 635 nm fluorescence; higher = more signal.
Assay [11] can be described thus: E. coli DRC41 culture turbidity changes, primary screen, E. coli filamentation inducer project, strain DRC41, OD650, 48 h (AID 1152).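 Also: E. coli MC1000 strain DRC41 lacking acrAB efflux pump and sulA.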 Particulars: E. coli DRC41 (acrAB sulA), higher = more signal, called active from +8 up or from −8 down.
Assay [12] can be described thus: small-molecule binders of probe aLefty1, primary screen, biochemical, small-molecule microarray, 635/667 nm fluorescence (AID 1153).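 Also: score merges spot fluorescence with signal-to-noise ratio from the scanned slide images.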 As to conditions: higher = more signal.
A short description of assay [13]: PSAC antagonists in infected red cells, primary screen, cell-based, P. falciparum Indochina, OD700, 1 h (AID 1154). As to conditions: P. falciparum Indochina infected RBC osmotic lysis, higher = more signal, called active from +8 up or from −8 down.
Assay [14] in a line: PSAC antagonists in infected red cells, primary screen, cell-based, P. falciparum Indochina, OD700, 2 h (AID 1155).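 Also: lysis reports solute entry through the parasite surface anion channel PSAC; channel blockers reduce lysis of infected cells.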 As to conditions: P. falciparum Indochina infected erythrocytes, osmotic lysis OD700; higher = more signal, called active from +8 up or from −8 down.
Assay [15] can be described thus: osmotic lysis modulators in infected erythrocytes, primary screen, PSAC antagonist project, cell-based, P. falciparum Indochina, OD700, 3 h (AID 1156). As to conditions: higher = more signal, called active from +8 up or from −8 down.
Assay [16] is described as follows: PSAC antagonists in infected red cells, primary screen, cell-based, P. falciparum Indochina, OD700, 18 h (AID 1157). Particulars: P. falciparum Indochina infected erythrocytes, osmotic lysis OD700, 18 h; higher = more signal, called active from +8 up or from −8 down.
Assay [17] can be described thus: modulators of S6 phosphorylation in cells, primary screen, cell-based, A549, cytoblot, luminescence, serum-stimulated (AID 1158).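 Also: serum-stimulated A549 lung adenocarcinoma cells; signal is phosphorylated S6 detected by cytoblot immunostaining with HRP secondary.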 As to conditions: A549 phospho-S6 cytoblot, 5 h, higher = more signal.
The target in assay [18] is NADPH oxidase 2 (Homo sapiens) (UniProt P04839). The experiment in a line: NOX2-dependent H2O2 signal modulators, primary screen, NOX inhibitor project, cell-based, HEK293-NOX2, PMA-stimulated, Amplex Red fluorescence (AID 1159). Also: test concentration not given here. As to conditions: 45 min, higher = more signal, called active from +8 up or from −8 down.
In assay [19] the target is NADPH oxidase 4 (Homo sapiens) (UniProt Q9NPH5). The experiment in a line: NOX4-dependent H2O2 signal modulators, primary screen, NOX inhibitor project, cell-based, HEK293-NOX4, tetracycline-induced, Amplex Red fluorescence (AID 1160). Particulars: 45 min, higher = more signal, called active from +8 up or from −8 down.
The target of assay [20] is NADPH oxidase 5 (Homo sapiens) (UniProt Q96PH1). The experiment in a line: NOX5-dependent H2O2 signal modulators, primary screen, NOX inhibitor project, cell-based, HEK293-NOX5, Amplex Red fluorescence (AID 1161). As to conditions: HEK293-NOX5, ionomycin, 45 min, higher = more signal.
NADPH oxidase 5 (Homo sapiens), sequence (Q96PH1 whole entry, looked up): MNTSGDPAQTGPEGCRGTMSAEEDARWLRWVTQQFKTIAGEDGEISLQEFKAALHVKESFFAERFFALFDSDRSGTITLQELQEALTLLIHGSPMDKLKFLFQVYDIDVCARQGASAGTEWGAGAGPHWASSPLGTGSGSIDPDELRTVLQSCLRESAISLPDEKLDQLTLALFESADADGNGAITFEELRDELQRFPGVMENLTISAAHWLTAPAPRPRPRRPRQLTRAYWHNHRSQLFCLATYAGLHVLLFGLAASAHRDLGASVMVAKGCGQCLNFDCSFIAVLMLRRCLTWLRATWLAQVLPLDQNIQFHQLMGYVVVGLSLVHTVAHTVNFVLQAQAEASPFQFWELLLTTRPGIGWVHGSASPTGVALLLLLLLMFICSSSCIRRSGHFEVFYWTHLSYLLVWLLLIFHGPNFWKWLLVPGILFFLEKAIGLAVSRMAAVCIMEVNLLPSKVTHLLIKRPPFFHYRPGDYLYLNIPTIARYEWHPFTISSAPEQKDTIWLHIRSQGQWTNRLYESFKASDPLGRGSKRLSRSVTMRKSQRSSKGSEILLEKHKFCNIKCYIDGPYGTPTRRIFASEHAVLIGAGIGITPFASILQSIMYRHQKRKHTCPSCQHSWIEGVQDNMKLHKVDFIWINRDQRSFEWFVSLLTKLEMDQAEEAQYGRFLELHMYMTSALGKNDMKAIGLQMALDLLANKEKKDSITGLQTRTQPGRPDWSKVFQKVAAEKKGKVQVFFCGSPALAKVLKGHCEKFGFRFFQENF

Streptavidin (Streptomyces avidinii), sequence (P22629 whole entry, looked up): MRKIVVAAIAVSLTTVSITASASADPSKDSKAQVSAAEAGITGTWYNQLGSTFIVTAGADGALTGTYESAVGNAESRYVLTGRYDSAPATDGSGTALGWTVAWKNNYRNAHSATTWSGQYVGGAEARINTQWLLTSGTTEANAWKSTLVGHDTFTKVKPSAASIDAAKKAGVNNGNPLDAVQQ
NADPH oxidase 4 (Homo sapiens), sequence (Q9NPH5 whole entry, looked up): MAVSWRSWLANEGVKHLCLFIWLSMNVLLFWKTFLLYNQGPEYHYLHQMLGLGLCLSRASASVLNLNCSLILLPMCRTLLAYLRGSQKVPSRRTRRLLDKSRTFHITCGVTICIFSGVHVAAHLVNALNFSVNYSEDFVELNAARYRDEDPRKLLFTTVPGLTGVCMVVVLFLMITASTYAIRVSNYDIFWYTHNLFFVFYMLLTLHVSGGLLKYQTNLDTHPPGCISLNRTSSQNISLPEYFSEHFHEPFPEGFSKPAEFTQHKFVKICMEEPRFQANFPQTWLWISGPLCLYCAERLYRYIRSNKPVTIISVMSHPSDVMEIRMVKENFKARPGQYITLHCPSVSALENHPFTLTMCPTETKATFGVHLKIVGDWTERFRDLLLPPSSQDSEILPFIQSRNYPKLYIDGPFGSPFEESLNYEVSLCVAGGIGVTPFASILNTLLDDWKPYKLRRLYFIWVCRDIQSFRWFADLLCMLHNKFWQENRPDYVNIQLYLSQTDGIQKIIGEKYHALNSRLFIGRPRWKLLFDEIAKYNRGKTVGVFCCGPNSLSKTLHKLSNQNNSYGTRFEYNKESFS
Torsin-1A (Homo sapiens), sequence (O14656 whole entry, looked up): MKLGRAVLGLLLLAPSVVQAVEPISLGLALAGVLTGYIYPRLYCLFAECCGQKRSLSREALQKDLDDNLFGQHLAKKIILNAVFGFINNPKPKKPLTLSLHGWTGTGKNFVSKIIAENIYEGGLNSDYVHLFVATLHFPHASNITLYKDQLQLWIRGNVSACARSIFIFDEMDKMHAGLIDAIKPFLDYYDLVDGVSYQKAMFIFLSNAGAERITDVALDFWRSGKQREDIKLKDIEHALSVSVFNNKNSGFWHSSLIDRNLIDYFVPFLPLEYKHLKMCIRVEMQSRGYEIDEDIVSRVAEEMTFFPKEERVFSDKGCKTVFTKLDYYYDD
NADPH oxidase 2 (Homo sapiens), sequence (P04839 whole entry, looked up): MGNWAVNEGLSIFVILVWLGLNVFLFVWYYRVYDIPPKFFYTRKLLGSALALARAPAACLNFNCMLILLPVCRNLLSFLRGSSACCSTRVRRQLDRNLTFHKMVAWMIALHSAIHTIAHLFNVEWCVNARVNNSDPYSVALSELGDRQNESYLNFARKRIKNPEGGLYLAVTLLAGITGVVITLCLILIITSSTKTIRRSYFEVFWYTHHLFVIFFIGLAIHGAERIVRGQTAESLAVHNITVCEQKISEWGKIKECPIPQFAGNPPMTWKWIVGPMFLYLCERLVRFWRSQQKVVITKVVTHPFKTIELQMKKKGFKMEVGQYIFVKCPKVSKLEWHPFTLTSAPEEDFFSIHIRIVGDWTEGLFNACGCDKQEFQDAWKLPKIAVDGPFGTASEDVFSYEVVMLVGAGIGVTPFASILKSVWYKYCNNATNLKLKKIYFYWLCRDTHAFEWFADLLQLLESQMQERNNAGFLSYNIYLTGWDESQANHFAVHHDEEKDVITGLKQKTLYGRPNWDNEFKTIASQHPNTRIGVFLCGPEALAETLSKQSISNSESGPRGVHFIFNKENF

`O=C(O)[C@@H]1[C@@H]2C(=O)N(c3ccccc3)C(=O)[C@@H]2C[C@@H]1Sc1ccccc1`: the composite z-score in assay [1] was -0.129; in [6] it was -0.237; in assay [7] it was -0.389; with Torsin-1A (Homo sapiens) [8], -0.402; in the assay with Torsin-1A (Homo sapiens) [9], -1.03; in assay [10], -1.45. The same molecule showed a composite z-score in assay [12] of -0.0573. Further, the z-score in [2] was 0.739 (inactive); in assay [3] it was 0.956 (inactive); in assay [4], 0.379 (inactive); in assay [5], 0.774 (inactive); in assay [11], -1.52 (inactive); in assay [13], 0.919 (inactive). In addition, the z-score in assay [14] is 0.544 (inactive); in assay [15], 0.0175 (inactive); in [16] it was 0.631 (inactive); in assay [17], -0.381; in assay [18] it was 0.312 (inactive); in [19] it was -0.541 (inactive). This molecule yielded a z-score in assay [20] of -0.295.
As to `COC(=O)[C@@]1(Cc2ccc(F)cc2)[C@H]2c3cc(C(=O)N4CCCC4)n(CCc4c[nH]c5ccccc45)c3C[C@H]2CN1C(=O)c1ccccc1`, the composite z-score is 0.407 in assay [1]; 1.91 in assay [6]; 0.668 in assay [7]; -0.0812 in the assay with Torsin-1A (Homo sapiens) [8]; 0.321 with Torsin-1A (Homo sapiens) [9]; -0.393 in [10]. Also, the composite z-score in assay [12] was determined as 1.04. For the same molecule, the z-score in assay [2] is -3.01 (inactive); in assay [3], 1.82 (inactive); in assay [4], 0.587 (inactive); in assay [5] it was 0.668 (inactive); in assay [11] it was -2.35 (inactive); in [13] it was 2.02 (inactive). For the same molecule, the z-score was 0.946 (inactive) in assay [14]; 0.805 (inactive) in assay [15]; 1.06 (inactive) in [16]; -0.142 in assay [17]; 0.515 (inactive) in assay [18]; 0.988 (inactive) in [19]. For the same molecule, in assay [20], the z-score stood at 1.9.
Turning to `COCCOC(=O)N1C(=O)[C@@]2(c3cc(C#CCCO)ccc31)[C@H](C(=O)Nc1nc3ccccc3s1)[C@H]1C(=O)O[C@H](c3ccccc3)[C@H](c3ccccc3)N1[C@@H]2c1ccc(O)cc1`, the composite z-score worked out at 0.73 in [1]; 0.809 in assay [6]; 0.279 in assay [7]; 0.772 with Torsin-1A (Homo sapiens) [8]; 0.833 in the assay with Torsin-1A (Homo sapiens) [9]; 1.06 in [10]. In [12], this molecule had a composite z-score of 0.126. Moreover, the z-score was -1.16 (inactive) in assay [2]; 0.263 (inactive) in [3]; -0.168 (inactive) in [4]; 2.14 (inactive) in [5]; 0.0106 (inactive) in assay [11]; 1.41 (inactive) in assay [13]. In addition, the z-score in [14] was 0.523 (inactive); in [15], 1 (inactive); in [16], 0.417 (inactive); in assay [17], 0.0869; in assay [18] it was 1.43 (inactive); in assay [19], 0.0581 (inactive). In addition, in assay [20], the z-score was determined as 0.329.
Turning to `C=C(/C(=C/C[C@H](OC(=O)c1ccncc1)c1ccc(CO)o1)c1cnc2ccccc2c1)C(C)C`, the composite z-score amounted to 0.49 in assay [1]; 1.42 in assay [6]; 0.0993 in [7]; 0.353 in the assay with Torsin-1A (Homo sapiens) [8]; 0.491 in the assay with Torsin-1A (Homo sapiens) [9]; 1.97 in assay [10]. Also, the composite z-score in assay [12] stood at 0.0844. For the same molecule, the z-score in assay [2] was -0.259 (inactive); in assay [3] it was -0.747 (inactive); in assay [4] it was 1.58 (inactive); in assay [5] it was 0.0737 (inactive); in assay [11], -0.833 (inactive); in [13], 6.75 (inactive). Moreover, the z-score in [14] was 1.37 (inactive); in [15], 1.47 (inactive); in [16] it was 0.528 (inactive); in assay [17], -0.702; in assay [18], 1.42 (inactive); in assay [19], 0.0654 (inactive). In assay [20], the z-score is -0.415.
